Here are results for 54 sequences from article PMC10726135, “HNF4α isoforms regulate the circadian balance between carbohydrate and lipid metabolism in the liver”.

Whole data set: some 18,000 sequences, median “log2 normalized intensity” near 0.39, cut for the highest 2% near 6.6. This excerpt belongs to a sample that is enriched for the highest values.

In this experiment the target is T1, HNF4alpha2 (COS-7 nuclear extract) (Homo sapiens, UniProt P41235 1-474).
T1 sequence: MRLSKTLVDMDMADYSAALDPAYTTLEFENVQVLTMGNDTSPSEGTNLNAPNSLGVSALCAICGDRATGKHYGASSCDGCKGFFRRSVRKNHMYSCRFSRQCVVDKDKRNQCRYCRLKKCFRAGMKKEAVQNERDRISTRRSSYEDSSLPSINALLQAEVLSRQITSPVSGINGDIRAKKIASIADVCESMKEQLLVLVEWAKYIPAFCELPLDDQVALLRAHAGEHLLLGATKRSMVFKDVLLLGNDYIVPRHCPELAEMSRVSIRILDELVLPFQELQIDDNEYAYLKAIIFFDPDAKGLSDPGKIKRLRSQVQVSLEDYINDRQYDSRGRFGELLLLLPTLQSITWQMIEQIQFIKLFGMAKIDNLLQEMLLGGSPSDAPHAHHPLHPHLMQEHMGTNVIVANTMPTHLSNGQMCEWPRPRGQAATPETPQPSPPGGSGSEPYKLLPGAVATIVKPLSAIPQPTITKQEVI
The experiment in a line: protein-binding microarray; COS-7 nuclear extract on double-stranded Agilent 4x180k PBM; binding buffer, salt, pH and temperature not given in the material; high values mean tight binding. Particulars: chain copies: 2; label: 3' end of strand 1 on the slide; dsDNA, one strand shown. In short, it runs like this:
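Nuclear extracts from COS-7 cells expressing a transiently transfected human HNF4α isoform were put on a custom Agilent SurePrint G3 4x180k array carrying ~44,000 double-stranded ~60-nt test sequences in quadruplicate. Imaging used an Agilent G2565CA scanner at 2-µm resolution. Binding signal is the background-corrected, normalized gProcessedSignal from Agilent software.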
With “AACACAGGTGACCTTTGCTCCGGTTCCCAAGCCTAGGGAGATTAGAGTATCGGTCGA”, the binding signal stood at 6.26 log2 normalized intensity. For “ATAGTTGACCCTTGAACAATGTGGGGGTCGGCCTAGGGAGATTAGAGTATCGGTCGA”, the binding signal was 3.7 log2 normalized intensity. With “ATCCAGTAGAGGGCATAGCAGATAAGCATTGCCTAGGGAGATTAGAGTATCGGTCGA” the figure was -0.984 log2 normalized intensity; with “GACTGACCTTTGATCATTTGAGGGTGACACGCCTAGGGAGATTAGAGTATCGGTCGA”, 5.65 log2 normalized intensity; with “TTCAAATTCTTTGCCATGACCTTTGAAGCCGCCTAGGGAGATTAGAGTATCGGTCGA”, 6.75 log2 normalized intensity. For the sequence “AAAAGTGACCTTTGCTCCAGTTCCCAATAAGCCTAGGGAGATTAGAGTATCGGTCGA”, the binding signal came to 5.9 log2 normalized intensity. With “ATTTGGACTTTTACTCTTAGAGATAATGGGGCCTAGGGAGATTAGAGTATCGGTCGA” the figure was 2.13 log2 normalized intensity.

For “AGCAGTCTGAGTAGGAAAGACTTGCTCATTGCCTAGGGAGATTAGAGTATCGGTCGA”, the binding signal came out at -0.18 log2 normalized intensity. “CTGACAAGTATCTCGGTCAAACCTTTGACCGCCTAGGGAGATTAGAGTATCGGTCGA”: the binding signal stood at 5.77 log2 normalized intensity. “GTGGTCATGTAGGTGTCTCAGGAATGTCCTGCCTAGGGAGATTAGAGTATCGGTCGA”: the binding signal was 1.85 log2 normalized intensity. Take “GTGACCTTTGACCTCAGAGAGCCGGAAACTGCCTAGGGAGATTAGAGTATCGGTCGA”: the binding signal amounted to 7.21 log2 normalized intensity. Regarding “CTTGACCTTTGATCCAGGCTCAGTGGGCGTGCCTAGGGAGATTAGAGTATCGGTCGA”, the binding signal is 4.91 log2 normalized intensity. With “TCTGACCTCTTTCAAGCCTGAACAAACATGGCCTAGGGAGATTAGAGTATCGGTCGA” the figure was 0.93 log2 normalized intensity. For the sequence “AACATGTAATCATTTGGGACAAAGTTCATCGCCTAGGGAGATTAGAGTATCGGTCGA”, the binding signal was found to be 4.11 log2 normalized intensity. Take “CCCTCGACCTTTGCCCTCCATAAGGGGGAGGCCTAGGGAGATTAGAGTATCGGTCGA”: the binding signal was 6.24 log2 normalized intensity.

Regarding “TCCACAGTCAAGGCCAAAGGTTAAAAATAAGCCTAGGGAGATTAGAGTATCGGTCGA”, the binding signal came out at 3.7 log2 normalized intensity. For the sequence “GGAGATAACCCATCTGGGGAAAGTGCAAGGGCCTAGGGAGATTAGAGTATCGGTCGA”, the binding signal was -0.913 log2 normalized intensity. Take “ACGTCTGTTAACCAAGATACTGGGTCAGAGGCCTAGGGAGATTAGAGTATCGGTCGA”: the binding signal stood at 1.11 log2 normalized intensity. Consider “ATCCTTCTTGACCAGGCAAGCTTGACCTTTGCCTAGGGAGATTAGAGTATCGGTCGA”, for which the binding signal worked out at 7.07 log2 normalized intensity. “GGCTTGATCCCTGAACTTTGCTCCCACCCTGCCTAGGGAGATTAGAGTATCGGTCGA”: the binding signal was 5.57 log2 normalized intensity. On to “AGATGGTCTCAGGTGGAGATAAGGAATTTGGCCTAGGGAGATTAGAGTATCGGTCGA”, for which the binding signal was determined as -0.171 log2 normalized intensity. In the case of “CATGCTCCCCACCCCCAACTTCCCCAACCCGCCTAGGGAGATTAGAGTATCGGTCGA”, the binding signal was determined as 6.67 log2 normalized intensity. In the case of “ATATCCTGACTGCTGACCTTTAAGCCTATAGCCTAGGGAGATTAGAGTATCGGTCGA”, the binding signal was 3.85 log2 normalized intensity. With “CTGCTTTTATGACCTTTGACTGCAGAAGATGCCTAGGGAGATTAGAGTATCGGTCGA” the figure was 5.27 log2 normalized intensity; with “TACACCTGGGGGCTTCCCAACTCCATTATCGCCTAGGGAGATTAGAGTATCGGTCGA”, -0.261 log2 normalized intensity; with “CTTCTCCGCGGCGGGCCCTCGACCTTTGCCGCCTAGGGAGATTAGAGTATCGGTCGA”, 5.07 log2 normalized intensity.

As to “ATTATCTGCTTTTATGACCTTTGACTGCAGGCCTAGGGAGATTAGAGTATCGGTCGA”, the binding signal worked out at 6.64 log2 normalized intensity. With “ACCAACCTGTCCAAAGGTCATCTGTCACTCGCCTAGGGAGATTAGAGTATCGGTCGA” the figure was 5.7 log2 normalized intensity. With “GGTGTAAGCTCTGGAGTCCAAAGGTCAGCAGCCTAGGGAGATTAGAGTATCGGTCGA”, the binding signal is 8.34 log2 normalized intensity.

Turning to “CCCTACTGTACCCTATGCACCCCACAGTGCGCCTAGGGAGATTAGAGTATCGGTCGA”, the binding signal was determined as 2.11 log2 normalized intensity. With “AACTCTCAGTTTGGCTCTTATGTCCCTCCTGCCTAGGGAGATTAGAGTATCGGTCGA” the figure was 1.35 log2 normalized intensity; with “GCTGTGCCGAGCCTGCAGGTGAATGGAAACGCCTAGGGAGATTAGAGTATCGGTCGA”, -0.549 log2 normalized intensity; with “TGACCTTGCAGTGGCAAGGCAAAAGAGACAGCCTAGGGAGATTAGAGTATCGGTCGA”, 1.17 log2 normalized intensity. With “CTGAACTTTAAACTGGTGTGTCTTGCCTTTGCCTAGGGAGATTAGAGTATCGGTCGA”, the binding signal came out at 2.06 log2 normalized intensity. In the case of “CCCATCCAAAGGTCAGCAATCTCAAAGACTGCCTAGGGAGATTAGAGTATCGGTCGA”, the binding signal was 2.36 log2 normalized intensity. For the sequence “GAGGGTGGGTTCAAAGGTCAGAAAAAGCTGGCCTAGGGAGATTAGAGTATCGGTCGA”, the binding signal was determined as 6.66 log2 normalized intensity. For “ATCTCCCAGTTCTTTTGACCTTTGCCTCATGCCTAGGGAGATTAGAGTATCGGTCGA”, the binding signal came to 7.95 log2 normalized intensity. With “AAAGGTCATCGCACCGGCAGGGGAGAACTTGCCTAGGGAGATTAGAGTATCGGTCGA”, the binding signal was 0.284 log2 normalized intensity.

Regarding “CACAAAAAGGCTGTCACACTTGCCCTTTGCGCCTAGGGAGATTAGAGTATCGGTCGA”, the binding signal is 4.82 log2 normalized intensity. Turning to “GAGTAGGTTCTCAGCTGACATTGGTGGAATGCCTAGGGAGATTAGAGTATCGGTCGA”, the binding signal is 1.36 log2 normalized intensity. With “TTGCACTGCTCAGGGTGGGGTCTCGCTGCTGCCTAGGGAGATTAGAGTATCGGTCGA” the figure was -0.755 log2 normalized intensity; with “AGTTTGCCACGGTCAGCAATGTGGACTTTGGCCTAGGGAGATTAGAGTATCGGTCGA”, 6.18 log2 normalized intensity. With “TCAGGCCATTTCACCTTTGCCCTGTCAGTCGCCTAGGGAGATTAGAGTATCGGTCGA” the figure was 5.88 log2 normalized intensity; with “CCACCCACACTGCAGCAAAACTTTAGGACTGCCTAGGGAGATTAGAGTATCGGTCGA”, 0.141 log2 normalized intensity. As for “GATGGGCCAGGCAGGACAGTTTTGTGTGTTGCCTAGGGAGATTAGAGTATCGGTCGA”, the binding signal came to 1.11 log2 normalized intensity. In the case of “CGGGTCAGCAGGGCACCGCCTCCACACCCCGCCTAGGGAGATTAGAGTATCGGTCGA”, the binding signal amounted to 1.59 log2 normalized intensity. As to “AAGGAGCTTGGGAAGACAGATGTGATATTCGCCTAGGGAGATTAGAGTATCGGTCGA”, the binding signal stood at -0.781 log2 normalized intensity. As for “TATGTGGTGGAATGGAAAGAATATGAACTTGCCTAGGGAGATTAGAGTATCGGTCGA”, the binding signal worked out at 1.66 log2 normalized intensity. Consider “ACTCAGGATACCTAAGCCCCATGCTGATAAGCCTAGGGAGATTAGAGTATCGGTCGA”, for which the binding signal was determined as 1.32 log2 normalized intensity. “AATGGTGGGATAGGAGACATGAAGGACATAGCCTAGGGAGATTAGAGTATCGGTCGA”: the binding signal was -0.721 log2 normalized intensity. Regarding “GCCTAAGCAGGGCTAGACTTTAACCCCCTTGCCTAGGGAGATTAGAGTATCGGTCGA”, the binding signal was found to be 5.53 log2 normalized intensity. Regarding “CTTTGCCCTCCCTAAATCCAGAGGTATTTGGCCTAGGGAGATTAGAGTATCGGTCGA”, the binding signal turned out to be 1.88 log2 normalized intensity. With “AAGAAGAGCTCAGTCACAGCAGTGGACTTTGCCTAGGGAGATTAGAGTATCGGTCGA”, the binding signal is 6.61 log2 normalized intensity. Consider “ATGACCTTTGACTGAGATGGGAGCAGTGCTGCCTAGGGAGATTAGAGTATCGGTCGA”, for which the binding signal was determined as 2.23 log2 normalized intensity.
